Results on 19 sequences are retold here after the OligoGym collection.
Note: reference of the scale not given here.

The first test deals with TEF. Nature of the test: pooled miR-30 sensor sort-seq; sequence = guide strand. The note with it: shRNA.
The sequence TTGGTGACTCTAGACTAGGTGT had a sensor-assay potency score (higher = more potent) of 0.324.

Take TCATCCTTCTGCTCGTCGGGGA: the sensor-assay potency score (higher = more potent) is 0.16.

In turn, TTGTCCAGTACTTTTCATCCTT gave a sensor-assay potency score (higher = more potent) of 0.089.

TTGCGTCTTGTCCAGTACTTTT had a sensor-assay potency score (higher = more potent) of -1.72.

TATGGGATGGTCTTGTCCCAGA came in with a sensor-assay potency score (higher = more potent) of -1.26.

In turn, TTTAGCTGCCACGTTGTTCTTC had a sensor-assay potency score (higher = more potent) of -0.221.

TAGCTCTGCTACAGGCAGCAGC returned a sensor-assay potency score (higher = more potent) of -0.912.

As to TACTTGGACACGATGGTCTTGC, the sensor-assay potency score (higher = more potent) is -0.169.

TAGACTAGGTGTCTTGCCCTGC registered a sensor-assay potency score (higher = more potent) of -0.327.

In turn, TTCTTCTTGCGTCTTGTCCAGT showed a sensor-assay potency score (higher = more potent) of -0.866.

A further test has as its target TELO2. The test is described as above. The note with it: shRNA.
Sequence TTCTTGTTCTTCACCACCAGGT showed a sensor-assay potency score (higher = more potent) of -0.407.

TTGGAGAGAGTCCACAACCGCC showed a sensor-assay potency score (higher = more potent) of -1.23.

In the case of ATCATCGCTGTCCAGGTCCGAG, the sensor-assay potency score (higher = more potent) was -1.37.

TAGGCATCGATGTGGAAGCGAA: the sensor-assay potency score (higher = more potent) was -1.36.

AAACTCATCATCGCTGTCCAGG showed a sensor-assay potency score (higher = more potent) of -1.32.

As to TTGCCCAGCAGCGTCTCCCGGA, the sensor-assay potency score (higher = more potent) is -1.12.

In turn, TAGTTGAGGGCATAGAACTGTG registered a sensor-assay potency score (higher = more potent) of -0.752.

TCCATCAGCACTGCCAGCCGGC: the sensor-assay potency score (higher = more potent) was -1.21.

In turn, TTCATCAGCCGGAAGCTGGGGC registered a sensor-assay potency score (higher = more potent) of 0.0431.
